HSF-1 act = HSF-1 activators, primary screen, NIH3T3-HGL cells, MG132 stress, luminescence, single point | NIH3T3-HGL HSF-1 luciferase reporter, 8 h; 100% = twice DMSO control signal | activation, % at 9 µM | actives 1.7% (n = 300,000) | AID 504408, 2011;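 active = mean replicate activation of at least 50% with a set share of replicates each reaching 50%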;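 also: 0% = median of the neutral control wells and 100% = twice that signal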
HSF1 inhib = HSF1 inhibitors in luciferase reporter cells, primary screen, cell-based, NIH3T3, luminescence. AID 2098, 2009. NIH3T3-HGL HSE-luciferase, MG132-induced, luminescence 8 h; hits give low values. activity change, negative = inhibition, % at 7.5 µM (by protocol). actives 0.77% (n = 300,000);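 active = more than half of replicate wells show activity change below -50%, luminescence cut by over half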;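 also: luciferase reports HSF-1 transcriptional activity via heat shock element; 0% = median of DMSO wells and -100% = zero luminescence signal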
MITF act = activators of MITF-driven TRPM1 promoter reporter, primary screen, cell-based, SK-MEL-5, luciferase, single point; SK-MEL-5 TRPM1-promoter luciferase, 24 h; % of positive control, neutral wells = 0; activation, % at 12.5 µM; actives 0.75% (n = 300,000);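 active = mean activation of at least 80% with every replicate also reaching 80%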;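 also: 0% = neutral control wells and 100% = parthenolide positive control wells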
Wnt bcat act = Wnt/beta-catenin pathway activators, primary screen, cell-based, plate reader, single point; AID 743398, 2014; activation, % at 9.35 µM; Wnt/beta-catenin reporter cell assay, activator; actives 1.2% (n = 300,000); in the data active = activation above about 30%, passing the limit was not always enough;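 also: 0% = neutral control wells and 100% = positive control wells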
esBAF inh = Bmi1 luciferase reporter increase in mESCs, primary screen, esBAF inhibitor project, mouse ES cells, Bmi1 luciferase knock-in, single point; 24 h; 100% = twice the neutral-well signal; reporter increase, % at 12.5 µM; actives 2% (n = 350,000); AID 602393, 2012; in the data active = activation above about 40%;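 also: 0% = median of the plate's neutral control wells and 100% = double that signal; a rise in the Bmi1 reporter signal indicates esBAF inhibition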
* hit, by the source's call. Sampled rows, rich in hits. Any-hit rate of the full collection: about 3.9%.

For Clc1ccc2nc(CSc3nncn3-c3ccccc3)cn2c1 the results were HSF-1 act 17, HSF1 inhib 1, MITF act -8, Wnt bcat act -5 and esBAF inh -1.
For Cc1cccc2nc(CSc3ccc(Cl)cc3)cn12 the results were HSF-1 act -4, HSF1 inhib -5, MITF act 101*, Wnt bcat act 13 and esBAF inh 76*.
O=c1oc(-c2cccs2)nc2sc3c(c12)CCCCC3 was read as HSF-1 act -9, HSF1 inhib -4, MITF act inconclusive, Wnt bcat act -6 and esBAF inh 43*.
`O=C(C[C@H]1CC[C@H](NC(=O)Nc2ccc(F)cc2)[C@@H](CO)O1)NCc1ccccn1` gave esBAF inh 0.
Screening Oc1ccccc1-c1cc(-c2cccc(F)c2)n[nH]1 returned HSF-1 act 6, HSF1 inhib 15 and esBAF inh 45*.
Screening O=[N+]([O-])c1ccc2nc(/C=C/c3ccc(Cl)cc3)[nH]c2c1 returned HSF-1 act -27, HSF1 inhib -23, MITF act 27, Wnt bcat act 13 and esBAF inh 47*.
Screening C[C@H](CO)N1C[C@H](C)[C@H](CN(C)Cc2ccc3c(c2)OCO3)Oc2c(NC(=O)Nc3ccc(C(F)(F)F)cc3)cccc2C1=O returned esBAF inh -1.
For COc1ccc(Cn2c(/C=C/c3ccccc3)nc3ccccc32)cc1 the results were HSF-1 act inconclusive, HSF1 inhib 32, MITF act 87*, Wnt bcat act 84* and esBAF inh inconclusive.
CO[C@@H]1CN(C)C(=O)c2cc(NC(=O)c3cnccn3)ccc2OC[C@H](C)N(C(=O)C2CC2)C[C@H]1C was read as esBAF inh -4.
CCCn1c(C)cc(C(=O)Cn2nnc3ccccc3c2=O)c1C was read as HSF-1 act 47, HSF1 inhib 25, MITF act 67 and Wnt bcat act 46*.
O=C1C=CC(=O)N1N(c1ccccc1)c1ccccc1 was read as HSF-1 act 69*, HSF1 inhib 57, MITF act -2, Wnt bcat act 0 and esBAF inh 1.
`COc1cccc(-c2nnc(NC(C)=O)o2)c1` gave HSF-1 act 8, HSF1 inhib -2, MITF act 17, Wnt bcat act -2 and esBAF inh -3.
`CN1C(=O)c2cc(NS(C)(=O)=O)ccc2OC[C@@H]2O[C@@H](CC(=O)NCc3ccc(-c4ccccc4)cc3)CC[C@@H]21` gave esBAF inh 8.
Screening O=C(Nc1ccc2c3c(cccc13)CC2)c1ccccc1 returned Wnt bcat act 16 and esBAF inh 48*.
COC(=O)C(C)n1cnc2c(cnn2-c2ccc(Cl)cc2)c1=O (stereo unspecified) was read as HSF-1 act 0, HSF1 inhib 9, MITF act 48 and esBAF inh 53*.
For O=C(CSc1nnc(-c2ccc(F)cc2)c2ccccc12)Nc1cccc(Cl)c1 the results were HSF-1 act 15, HSF1 inhib 13, MITF act -2 and Wnt bcat act -1.
`O=C(Nc1ccc2c(c1)CCC2)C1CCCN(c2ncccn2)C1` (stereo unspecified) gave HSF-1 act 46, HSF1 inhib 18, MITF act 86* and esBAF inh 62*.
`CCCCN(c1ccccc1)c1ncnc(N)c1[N+](=O)[O-]` gave HSF-1 act -56, HSF1 inhib -52*, MITF act 12, Wnt bcat act -5 and esBAF inh -18.
Screening COc1ccc2c(c1)oc(=O)c1c3ccccc3[nH]c21 returned HSF-1 act 71*, HSF1 inhib 21, MITF act 40 and Wnt bcat act 16.
For N#C/C(=C/c1ccncc1)c1nc2ccccc2s1 the results were HSF-1 act -9, HSF1 inhib 2, MITF act -6, Wnt bcat act 14 and esBAF inh 27.

Source: PubChem BioAssay (Broad Institute)
